# Bioassay records: PubChem, National Center for Advancing Translational Sciences (NCATS)
# VDR inhibitor – Inhibitors of the vitamin D receptor (VDR): qHTS; Vitamin D3 receptor (Homo sapiens), P11473; VDR-SRC2-3 peptide fluorescence polarization, 2 h; Potency, µM, without a hit: max response, negative = inhibition, actives largely listed as inhibitors; 0.93% of 400,000 active; further: on the % scale 0 is the no-effect control and ±100 the full control effect
# Target sequence (P11473 whole entry, looked up): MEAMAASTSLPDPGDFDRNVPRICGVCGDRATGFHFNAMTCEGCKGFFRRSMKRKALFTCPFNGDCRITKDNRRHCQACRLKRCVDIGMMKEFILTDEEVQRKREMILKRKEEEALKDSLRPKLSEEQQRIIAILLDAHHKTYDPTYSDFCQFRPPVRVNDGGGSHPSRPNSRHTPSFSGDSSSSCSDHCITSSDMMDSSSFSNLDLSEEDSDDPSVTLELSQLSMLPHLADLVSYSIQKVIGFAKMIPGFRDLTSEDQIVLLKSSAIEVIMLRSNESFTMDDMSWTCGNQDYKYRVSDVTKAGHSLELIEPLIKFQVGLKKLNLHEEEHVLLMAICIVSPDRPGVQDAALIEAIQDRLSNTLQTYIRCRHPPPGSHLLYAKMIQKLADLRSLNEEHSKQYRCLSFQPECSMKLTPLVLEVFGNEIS
#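 Fluorescence polarization assay of small-molecule disruption of VDR binding to coregulator peptide SRC2-3. Compounds and controls pin-transferred, then read after 2 h incubation at ambient room temperature.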
# G9a block – qHTS Assay for Inhibitors of Histone Lysine Methyltransferase G9a; Histone-lysine N-methyltransferase EHMT2 (Homo sapiens), Q96KQ7; G9a H3K9 monomethylation, AlphaScreen, 2 h; Potency, µM (series often up to 102 µM), for inactives: top-dose activity, negative = inhibition, most hits filed as inhibitors; 8.8% of 350,000 active; further: on the % scale 0 is the no-effect control and ±100 the full control effect; nearly all actives have a fitted effect of over 75% in size
#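 Readings reflect AlphaScreen signal from monomethyl-H3K9 antibody detection. HMT at 20 nM; substrate b-H3K9 500 nM; cofactor SAM 20 uM; 2 h RT reaction; compounds tested as titrations in qHTS with 15 min preincubation.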
# 12-LOX inh – Primary qHTS assay for inhibitors of human arachidonate 12S-lipoxygenase (ALOX12): Round 2 | purified 12hLO, xylenol orange hydroperoxide absorbance | Potency, µM (top dose mostly 108 µM), for inactives: at the highest dose activity change, negative = inhibition, usual class: inhibitors | 1.1% of 580,000 active; further: on the % scale 0 is the no-effect control and ±100 the full control effect
#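 Purified human 12hLO at 150 nM in 25 mM Hepes, 0.01% Triton X-100, pH 7.0, preincubated 15 min at room temperature with compound. Reaction started with 40 uM arachidonic acid, 30 min at room temperature. Hydroperoxide measured by Fe-xylenol orange, 573/405 nm absorbance ratio.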
# Sfp inh – qHTS Assay for Inhibitors of Bacillus subtilis Sfp phosphopantetheinyl transferase (PPTase) | 4'-phosphopantetheinyl transferase ffp (Bacillus subtilis), Q9F4F7 | Biochemical Sfp PPTase activity, qHTS | Potency, µM, for the others: largest response in the series, negative = inhibition, most hits filed as inhibitors | 3.5% of 310,000 active;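 further: the enzyme is Sfp with the accession as filed and its product quenches rhodamine fluorescence; 0% = enzyme reaction without inhibitor and -100% = no enzyme wells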
#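 Buffer: 50 mM Hepes-Na pH 7.6, 10 mM MgCl2, 0.01% Nonidet P-40, 0.01% BSA. Enzyme 15 nM, pre-exposed to compound 15 min; substrates then added and fluorescence change tracked over 30 min.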
# GRP78 ERSR act – qHTS for Inducers of the Endoplasmic Reticulum Stress Response (ERSR) in Human Glioma: qHTS; U87-MG GRP78 promoter luciferase reporter, 16 h; Potency, µM, for the others: at the top dose activation, most hits filed as activators; 0.02% of 420,000 active; AID 602332, 2012; further: series mostly up to about 76 µM; % of control where 0% means no effect; nearly all actives have a fitted effect of over 35% in size
#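 Stably transfected U87-MG glioma cells carrying a GRP78-based luciferase sensor; 16 h compound incubation. Luminescence end-point read 10 min after Bright-Glo addition at room temperature.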
# * marks the source's active call; other numbers are inactive results; i = inactive; ? = inconclusive; nt = no result given; [ ] = another dose, or the depositor's remark. Many of the other results were omitted from the sample, so hits are more common in it than they were. The call rests on the fitted dose curve; in most records, active means well fitted curve in the direction sought with a large enough effect; inconclusive means small, poorly fitted or top-dose-only effect, or another doubt; inactive means no such curve, though single readings can be large; an effect the other way counts as inactive or inconclusive. Potency means the concentration at half of the fitted maximal effect.
SMILES,VDR inhibitor,G9a block,12-LOX inh,Sfp inh,GRP78 ERSR act
CN(C)S(=O)(=O)c1ccc2c(c1)CCN2Cc1cc(C#N)ccc1F,nt,nt,3%,nt,nt
O=C1CN(c2nc3ccccc3n3cnnc23)CC(=O)N1CCc1ccccc1,-1%,79µM*,?,1%,-2%
COc1ccc(NC(=O)CN(C)C(=O)c2ccccc2Sc2ncnc3sc(C)c(C)c23)cc1,-1%,35µM*,-25%,nt,-3%
COc1ccc2nc(N(CCN(C)C)C(=O)c3ccc(C(=O)c4ccccc4)cc3)sc2c1,-11%,35µM*,nt,?,-3%
Cc1ccc(-c2ccc(=O)n(CC(=O)Nc3c(C)cccc3C)n2)cc1S(=O)(=O)N1CCOCC1,nt,nt,1%,nt,nt
COc1ccc(Cc2nnc(Cl)c3ccccc23)cc1OC,7%,50µM*,0%,8%,0%
CCCc1ccc(S(=O)(=O)N2CCN(C(=O)C(CC(C)C)NC(N)=O)CC2)cc1 (centres undefined),nt,nt,-8%,nt,nt
CCC(C)NC(=O)c1ccc2nc(-c3ccco3)c(-c3ccco3)nc2c1 (centres undefined),50µM*,nt,nt,nt,0%
COc1ccc(-c2noc(CSc3nc4ccccc4o3)n2)cc1OC,nt,nt,-2%,nt,nt
CCn1c2ccccc2c2nnc(SCc3ccc(C(=O)OC)o3)nc21,1%,?,-16%,32µM*,1%
Cc1c(C(=O)NC(=S)Nc2ccccc2N2CCCC2)cccc1[N+](=O)[O-],-9%,14µM*,-27%,?,-3%
CC(C)CCn1c(=O)c2ccccc2n2c(=S)[nH]nc12,-13%,1.4µM*,?,56µM*,0%
O=S(=O)(NCc1cc(-c2ccccc2Cl)no1)c1ccc(Cl)cc1,18µM*,43%,?,-11%,-5%
c1ccc2cc(CNCc3cccc4ccccc34)ccc2c1,-5%,67%[59 µM],?,-3%,-3%
Cc1ccc(C)c(N2CCN(c3ccc(N4C(=O)COCC4=O)cc3[N+](=O)[O-])CC2)c1,-16%,-6%,-30%,0%,-4%
NC(=O)CC(NC(=O)c1cccc(Br)c1)c1ccc(NC2CCCCCCCCCCC2)c([N+](=O)[O-])c1 (centres undefined),3%,71µM*,1%,-4%,-5%
C=CCOc1ccc2c(c1)c(=O)cc(C(=O)O)n2CC,-15%,45µM*,?,14%,-3%
O=C(c1ccccc1)c1ccc(OCC(=O)c2c[nH]c3ccccc23)cc1,nt,nt,-19%,nt,nt
COC(=O)c1cc(C(=O)c2cc(F)ccc2O)cn2c(=O)c3c(C)c(C)sc3nc12,-25%,?,-25%,-11%,-6%
C=CCOc1ccc(/C(O)=C2/C(=O)C(=O)N(CCCN3CCOCC3)C2c2ccc(OC)cc2)cc1 (centres undefined),-14%,?,?,12%,-2%
CCN(CC)S(=O)(=O)NCCNS(=O)(=O)N(CC)CC,nt,nt,24%,nt,nt
CC(SC(=S)N1CCOCC1)C(=O)O (centres undefined),13%,-1%[12.7 µM],1%,5%,-10%
O=C(Nc1ccc(Cl)cc1Cl)c1ccccc1-c1ccccc1,nt,nt,-5%,nt,nt
O=C1[C@@H]2Cc3c([nH]c4ccccc34)C(c3ccccc3)N2C(=O)CN1C1CCN(Cc2ccccc2)CC1 (some centres undefined),10%,79µM*,37%,-15%,-1%
CC[C@]12CCCN3CCc4c(n(c5ccccc45)C(=O)C1)[C@@H]32,-11%,-39%[59 µM],?,nt,-3%
CCN(CC)CCN(CC)Cc1ccccc1Br,14%,50µM*,?,4%,-4%
O=C(Nc1ccc(NC(=O)C2CCCCC2)nc1)c1ccccn1,5%,28µM*,-2%,-12%,0%
Cc1ccc(CN2CCN(/N=C/c3cc(Br)cc(Br)c3O)CC2)cc1,?,-12%[59 µM],-16%,-9%,-3%
Cc1ccc(C)c(NC(=O)CCCc2ccccc2)c1,nt,nt,-2%,nt,nt
COc1ccc(OC)c(-c2csc(NC(=O)CN3C(=O)C4CCCCC4C3=O)n2)c1 (centres undefined),-3%,50µM*,-21%,nt,1%
